Experimental data: the antibiotic and cytotoxicity screens of Wong et al. (2023)
Out of some 39,000 compounds screened, about 3,300 (8.5%) were called active. Only a selection was taken, and actives are over-represented in it overall.

What follows are compounds tested on HepG2 (assay: cytotoxicity call (relative viability < 0.9)). Details: 10 µM.
For `COc1ccc(S(=O)(=O)N(C)C[C@@H]2OCCCC[C@@H](C)Oc3ccc(NS(=O)(=O)c4cn(C)cn4)cc3C(=O)N([C@H](C)CO)C[C@H]2C)cc1`, the cytotoxicity call was “inactive”.
`C[C@H](CO)N1C[C@H](C)[C@H](CN(C)S(C)(=O)=O)Oc2ccc(NC(=O)NC3CCCCC3)cc2CC1=O` was tested, and the cytotoxicity call was “inactive”.
With `C[C@H](CO)N1C[C@H](C)[C@@H](CN(C)C(=O)C2CCOCC2)Oc2ncc(C#Cc3cccc(F)c3)cc2C1=O` the cytotoxicity call was “inactive”.
With `Cc1ccc(S(=O)(=O)Nc2ccc3c(c2)C(=O)N([C@@H](C)CO)C[C@@H](C)[C@H](CN(C)Cc2ccc4c(c2)OCO4)OCCCC[C@H](C)O3)cc1` the cytotoxicity call was “inactive”.
With `C[C@@H]1CCCCO[C@H](CN(C)C(=O)Nc2ccc(C(F)(F)F)cc2)[C@@H](C)CN([C@@H](C)CO)C(=O)c2cc(NS(=O)(=O)c3ccc(Cl)cc3)ccc2O1` the cytotoxicity call was “inactive”.
`C[C@H]1CCCCO[C@@H](CN(C)Cc2ccc(C(F)(F)F)cc2)[C@@H](C)CN([C@@H](C)CO)C(=O)c2cc(NC(=O)Nc3ccc4c(c3)OCO4)ccc2O1` was tested, and the cytotoxicity call was “inactive”.
For `C[C@@H]1CCCCO[C@H](CN(C)C(=O)Nc2ccc3c(c2)OCO3)[C@H](C)CN([C@@H](C)CO)C(=O)c2cc(NS(=O)(=O)c3cccs3)ccc2O1`, the cytotoxicity call was “inactive”.
`CCCNC(=O)Nc1ccc2c(c1)OC[C@@H](C)N(C(=O)C1CCOCC1)C[C@H](C)[C@@H](OC)CN(C)C2=O` was tested, and the cytotoxicity call was “inactive”.
In the case of `COC(=O)c1sccc1NC(=O)Cn1cnc2c1c(=O)n(C)c(=O)n2C`, the cytotoxicity call was “inactive”.
In the case of `COc1ccc2c(c1)c(-c1ccccc1)nn2-c1ccc(C)cc1`, the cytotoxicity call was “inactive”.
`CC12CCC3c4ccc(O)cc4CCC3C1CC(O)C2O` (configuration not stated) was tested, and the cytotoxicity call was “inactive”.
With `Cc1noc(C)c1NC(=O)Nc1ccc2c(c1)C(=O)N([C@H](C)CO)C[C@H](C)[C@@H](CN(C)C(=O)Nc1ccccc1)OCCCC[C@@H](C)O2` the cytotoxicity call was “inactive”.
`CC(C)(C)[S@](=O)N1Cc2cc(C(=O)N3CCCCC3)nc(-c3cccc(-c4cccc(C#N)c4)c3)c2[C@@H]1CCO` was tested, and the cytotoxicity call was “inactive”.
In the case of `C[C@H](CO)N1C[C@H](C)[C@H](CN(C)C(=O)Nc2ccccc2)Oc2ccc(NC(=O)Nc3ccc(C(F)(F)F)cc3)cc2CC1=O`, the cytotoxicity call was “active”.
For `COc1ccc(-c2cnc3c(c2)C(=O)N([C@@H](C)CO)C[C@H](C)[C@@H](CN(C)C(=O)Cc2ccccn2)O3)cc1`, the cytotoxicity call was “inactive”.
In the case of `C[C@@H]1CN([C@@H](C)CO)C(=O)c2cccc(NC(=O)c3ccc(-c4nccs4)cc3)c2O[C@@H]1CN(C)Cc1ccc(C(=O)Nc2ccccc2N)cc1`, the cytotoxicity call was “active”.
For `C[C@H]1CN([C@@H](C)CO)C(=O)Cc2cc(NC(=O)CCCCCC(=O)Nc3ccccc3N)ccc2O[C@@H]1CN(C)CC1CCCCC1`, the cytotoxicity call was “inactive”.
For `CN(C)c1ccc2c(=O)[nH][nH]c(=O)c2c1`, the cytotoxicity call was “inactive”.
`C[C@@H]1CCCCO[C@@H](CN(C)C(=O)C2CCCCC2)[C@@H](C)CN([C@@H](C)CO)C(=O)c2cc(NC(=O)NC3CCCCC3)ccc2O1` was tested, and the cytotoxicity call was “inactive”.
With `C[C@@H]1CN([C@H](C)CO)C(=O)c2cc(NS(=O)(=O)c3ccc(F)cc3)ccc2O[C@@H]1CN(C)S(=O)(=O)c1ccccc1` the cytotoxicity call was “inactive”.
With `C[C@@H]1CN([C@H](C)CO)C(=O)c2cc(NC(=O)Nc3ccc4c(c3)OCO4)ccc2O[C@@H](C)CCCCO[C@@H]1CN(C)Cc1ccc(Cl)c(Cl)c1` the cytotoxicity call was “active”.
In the case of `O=C(N[C@@H](c1ccc(-c2ccccc2)cc1)c1cnccn1)C1CCN(Cc2ccc(Cl)c(Cl)c2)CC1`, the cytotoxicity call was “inactive”.
`CO[C@@H]1[C@H](N(C)C(=O)c2ccccc2)C[C@H]2O[C@]1(C)n1c3ccccc3c3c4c(c5c6ccccc6n2c5c31)C(=O)NC4` was tested, and the cytotoxicity call was “active”.
With `CCc1c(C)[nH]c2ncnn2c1=O` the cytotoxicity call was “inactive”.
`COc1ccc(NC(=O)Nc2ccc3c(c2)C(=O)N([C@@H](C)CO)C[C@@H](C)[C@@H](CN(C)S(=O)(=O)c2ccc(F)cc2)OCCCC[C@@H](C)O3)cc1` was tested, and the cytotoxicity call was “inactive”.
With `COc1ccc(CN(C)C[C@@H]2OCCCC[C@@H](C)Oc3ccc(NC(=O)Nc4ccc(F)cc4)cc3C(=O)N([C@@H](C)CO)C[C@@H]2C)cc1` the cytotoxicity call was “inactive”.
In the case of `COc1ccc(CN(C)C[C@@H]2OCCCC[C@H](C)Oc3ccc(NC(=O)NC(C)C)cc3C(=O)N([C@H](C)CO)C[C@@H]2C)cc1`, the cytotoxicity call was “inactive”.
With `O=C(C[C@@H]1CC[C@@H]2[C@H](COC[C@H](O)CN2C(=O)Nc2cccc(F)c2)O1)NCCCN1CCOCC1` the cytotoxicity call was “inactive”.
`C[C@@H]1CCCCO[C@@H](CN(C)C(=O)C2CCCCC2)[C@@H](C)CN([C@H](C)CO)C(=O)c2cc(NC(=O)Nc3ccc(F)cc3)ccc2O1` was tested, and the cytotoxicity call was “inactive”.
For `Cc1ccc(S(=O)(=O)Nc2ccc3c(c2)C(=O)N([C@H](C)CO)C[C@H](C)[C@@H](CN(C)Cc2ccc(C(F)(F)F)cc2)O3)cc1`, the cytotoxicity call was “inactive”.
In the case of `C[C@@H]1CN([C@H](C)CO)C(=O)c2cc(NC(=O)Nc3ccc(C(F)(F)F)cc3)ccc2O[C@@H]1CN(C)Cc1ccc(-c2ccccc2)cc1`, the cytotoxicity call was “active”.
For `Cn1cnc(-c2cc3nccc(Oc4ccc(NC(=S)NC(=O)Cc5ccccc5)cc4F)c3s2)c1`, the cytotoxicity call was “inactive”.
For `Cc1noc(C)c1NC(=O)Nc1ccc2c(c1)C(=O)N([C@@H](C)CO)C[C@H](C)[C@@H](CN(C)C(=O)Nc1ccccc1)OCCCC[C@H](C)O2`, the cytotoxicity call was “inactive”.
In the case of `Clc1ccc2nc(Cl)cc(-c3ccccc3)c2c1`, the cytotoxicity call was “inactive”.
For `COc1ccc(S(=O)(=O)N2C[C@@H](O)COC[C@@H]3O[C@H](CC(=O)NCc4ccc(Cl)c(Cl)c4)CC[C@H]32)cc1`, the cytotoxicity call was “inactive”.
`C[C@@H]1CN([C@H](C)CO)C(=O)c2cc(NC(=O)CCCCCC(=O)Nc3ccccc3N)ccc2O[C@H]1CN(C)Cc1ccccc1` was tested, and the cytotoxicity call was “inactive”.
With `COc1ccc(COC[C@]23NC(=S)N[C@H](c4ccccc4O2)[C@@H]3CO[Si](C)(C)C(C)(C)C)cc1` the cytotoxicity call was “inactive”.
With `CO[C@@H]1CN(C)C(=O)c2ccc(NC(=O)C3CC3)cc2OC[C@H](C)N(C(=O)Cc2ccccn2)C[C@@H]1C` the cytotoxicity call was “inactive”.
In the case of `C[C@@H]1CCCCO[C@H](CN(C)Cc2ccc(Cl)c(Cl)c2)[C@@H](C)CN([C@H](C)CO)C(=O)c2cc(NC(=O)Nc3ccccc3)ccc2O1`, the cytotoxicity call was “inactive”.
